Measured values taken from PubChem BioAssay AID1159580 (chemical genetic matrix, 2015).
Values joined by “and” are separate entries in the source; they are usually repeats but may differ in a detail not shown here. Identical values can stand only once. About 2,000 (36%) of roughly 5,500 compounds were called active. Not shown: some 18% with an inconclusive outcome. No stated cut-off is given here; in the data, active means normalized growth mostly below about 0.91 (no sharp cut-off); inconclusive means no clear call, values can overlap the other calls; inactive means mostly above about 0.92. The list shows a part of the results.

Assay: chemical genetic growth profiling, strain panel (AID 1159580);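 further: tested at 20 µM; growth read once vehicle control cultures reached saturation at 30 °C; 1 = growth at the plate median or of vehicle wells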
Details: growth OD

Measured: normalized growth

CC(CN(C)C)CN1c2ccccc2CCc2ccccc21 (stereo not given)
inactive: S. cerevisiae deletion strains, locus YJR066W, strain TOR1, stronger effect = lower value 0.94 | S. cerevisiae deletion strains, locus YKL009W, strain mrt4, stronger effect = lower value 1 | S. cerevisiae deletion strains, locus YKL068W, stronger effect = lower value 1.01 | S. cerevisiae deletion strains, locus YKL085W, strain MDH1 (second series), stronger effect = lower value 1.02 | S. cerevisiae deletion strains, locus YKL085W, strain MDH1, stronger effect = lower value 1.02 | S. cerevisiae deletion strains, locus YKL160W, strain elf1, stronger effect = lower value 0.978 | S. cerevisiae deletion strains, locus YKL190W, strain CNB1, stronger effect = lower value 1.02 | S. cerevisiae deletion strains, locus YKR001C, strain vps1, stronger effect = lower value 1.02 | S. cerevisiae deletion strains, locus YKR026C, strain gcn3, stronger effect = lower value 0.991 | S. cerevisiae deletion strains, locus YKR091W, strain srl3, stronger effect = lower value 0.977 | S. cerevisiae deletion strains, locus YLL001W, strain dnm1, stronger effect = lower value 0.989 | S. cerevisiae deletion strains, locus YLL026W, stronger effect = lower value 0.979 | S. cerevisiae deletion strains, locus YLL041C, strain sdh2, stronger effect = lower value 0.965 | S. cerevisiae deletion strains, locus YLR027C, strain aat2, stronger effect = lower value 0.974 | S. cerevisiae deletion strains, locus YLR039C, strain RIC1, stronger effect = lower value 1.13 | S. cerevisiae deletion strains, locus YLR058C, strain SHM2, stronger effect = lower value 1.01 | S. cerevisiae deletion strains, locus YLR102C, strain apc9, stronger effect = lower value 1.02 | S. cerevisiae deletion strains, locus YLR113W, strain HOG1, stronger effect = lower value 0.994 | S. cerevisiae deletion strains, locus YLR221C, strain rsa3, stronger effect = lower value 0.982 | S. cerevisiae deletion strains, locus YLR258W, strain gsy2, stronger effect = lower value 0.984 | S. cerevisiae deletion strains, locus YLR262C, strain YPT6 (second series), stronger effect = lower value 1.01 | S. cerevisiae deletion strains, locus YLR262C, strain YPT6, stronger effect = lower value 1.12 | S. cerevisiae deletion strains, locus YLR268W, strain sec22, stronger effect = lower value 1.02 | S. cerevisiae deletion strains, locus YLR320W, strain mms22, stronger effect = lower value 0.947 | S. cerevisiae deletion strains, locus YLR330W, strain CHS5, stronger effect = lower value 1.01 | S. cerevisiae deletion strains, locus YLR342W, strain FKS1 (second series), stronger effect = lower value 1.04 | S. cerevisiae deletion strains, locus YLR342W, strain FKS1, stronger effect = lower value 0.976 | S. cerevisiae deletion strains, locus YLR357W, strain rsc2, stronger effect = lower value 0.967 | S. cerevisiae deletion strains, locus YLR370C, strain arc18, stronger effect = lower value 0.977 | S. cerevisiae deletion strains, locus YLR371W, strain rom2, stronger effect = lower value 1.01 | S. cerevisiae deletion strains, locus YLR384C, strain iki3, stronger effect = lower value 0.979 | S. cerevisiae deletion strains, locus YLR418C, strain cdc73, stronger effect = lower value 1.02 | S. cerevisiae deletion strains, locus YML016C, strain PPZ1, stronger effect = lower value 1.01 | S. cerevisiae deletion strains, locus YML032C, strain rad52, stronger effect = lower value 1.01 | S. cerevisiae deletion strains, locus YML120C, strain ndi1, stronger effect = lower value 0.971 | S. cerevisiae deletion strains, locus YML124C, strain tub3, stronger effect = lower value 1.02 | S. cerevisiae deletion strains, locus YMR058W, strain fet3, stronger effect = lower value 0.971 | S. cerevisiae deletion strains, locus YMR078C, strain ctf18, stronger effect = lower value 1.01 | S. cerevisiae deletion strains, locus YMR125W, strain sto1, stronger effect = lower value 0.973 | S. cerevisiae deletion strains, locus YMR129W, stronger effect = lower value 0.981 | S. cerevisiae deletion strains, locus YMR205C, strain PFK2, stronger effect = lower value 0.97 | S. cerevisiae deletion strains, locus YMR223W, strain ubp8, stronger effect = lower value 1.02 | S. cerevisiae deletion strains, locus YMR231W, strain pep5, stronger effect = lower value 0.984 | S. cerevisiae deletion strains, locus YMR263W, strain SAP30, stronger effect = lower value 1 | S. cerevisiae deletion strains, locus YMR307W, strain GAS1, stronger effect = lower value 1.05 and 1 | S. cerevisiae deletion strains, locus YNL067W, strain RPL9B, stronger effect = lower value 1.01 | S. cerevisiae deletion strains, locus YNL071W, strain lat1, stronger effect = lower value 0.963 | S. cerevisiae deletion strains, locus YNL128W, strain TEP1, stronger effect = lower value 1.03 and 1.02 | S. cerevisiae deletion strains, locus YNL175C, strain NOP13, stronger effect = lower value 1.01 | S. cerevisiae deletion strains, locus YNL183C, strain NPR1, stronger effect = lower value 0.936 | S. cerevisiae deletion strains, locus YNL197C, strain WHI3, stronger effect = lower value 1.02 | S. cerevisiae deletion strains, locus YNL209W, strain ssb2, stronger effect = lower value 0.98 | S. cerevisiae deletion strains, locus YNL224C, strain SQS1, stronger effect = lower value 1.01 | S. cerevisiae deletion strains, locus YNL233W, strain BNI4, stronger effect = lower value 0.998 | S. cerevisiae deletion strains, locus YNL248C, strain rpa49, stronger effect = lower value 0.988 | S. cerevisiae deletion strains, locus YNL250W, strain rad50, stronger effect = lower value 1.03 | S. cerevisiae deletion strains, locus YNL271C, strain bni1, stronger effect = lower value 1.02 | S. cerevisiae deletion strains, locus YNL298W, strain CLA4, stronger effect = lower value 1.02 | S. cerevisiae deletion strains, locus YNL307C, strain MCK1, stronger effect = lower value 1.03 | S. cerevisiae deletion strains, locus YNL322C, strain KRE1 (second series), stronger effect = lower value 0.966 | S. cerevisiae deletion strains, locus YNL322C, strain KRE1, stronger effect = lower value 1.01 | S. cerevisiae deletion strains, locus YNR049C, strain mso1, stronger effect = lower value 0.977 | S. cerevisiae deletion strains, locus YNR052C, strain pop2, stronger effect = lower value 1.02 | S. cerevisiae deletion strains, locus YOL006C, strain TOP1, stronger effect = lower value 0.976 | S. cerevisiae deletion strains, locus YOL012C, strain htz1 1.63 | S. cerevisiae deletion strains, locus YOL147C, strain pex11, stronger effect = lower value 1.02 | S. cerevisiae deletion strains, locus YOR001W, strain rrp6, stronger effect = lower value 0.979 | S. cerevisiae deletion strains, locus YOR061W, strain CKA2, stronger effect = lower value 1.01 | S. cerevisiae deletion strains, locus YOR069W, strain VPS5, stronger effect = lower value 1.01 | S. cerevisiae deletion strains, locus YOR070C, strain gyp1, stronger effect = lower value 1.01 | S. cerevisiae deletion strains, locus YOR080W, strain dia2, stronger effect = lower value 0.971 | S. cerevisiae deletion strains, locus YOR083W, strain WHI5 (second series), stronger effect = lower value 1.05 | S. cerevisiae deletion strains, locus YOR083W, strain WHI5, stronger effect = lower value 0.976 | S. cerevisiae deletion strains, locus YOR106W, strain vam3, stronger effect = lower value 0.939 | S. cerevisiae deletion strains, locus YOR136W, strain idh2, stronger effect = lower value 1.02 | S. cerevisiae deletion strains, locus YOR144C, strain elg1, stronger effect = lower value 1.02 | S. cerevisiae deletion strains, locus YOR184W, strain ser1, stronger effect = lower value 1.04 | S. cerevisiae deletion strains, locus YOR231W, strain MKK1, stronger effect = lower value 0.983 | S. cerevisiae deletion strains, locus YOR265W, strain rbl2, stronger effect = lower value 0.97 | S. cerevisiae deletion strains, locus YOR270C, strain vph1, stronger effect = lower value 0.897 | S. cerevisiae deletion strains, locus YOR290C, strain snf2, stronger effect = lower value 0.927 | S. cerevisiae deletion strains, locus YOR316C, strain cot1, stronger effect = lower value 1.02 | S. cerevisiae deletion strains, locus YPL051W, strain arl3, stronger effect = lower value 0.972 | S. cerevisiae deletion strains, locus YPL055C, strain LGE1, stronger effect = lower value 1.01 | S. cerevisiae deletion strains, locus YPL078C, strain atp4, stronger effect = lower value 0.961 | S. cerevisiae deletion strains, locus YPL106C, strain sse1, stronger effect = lower value 0.956 | S. cerevisiae deletion strains, locus YPL240C, strain hsp82, stronger effect = lower value 0.978 | S. cerevisiae deletion strains, locus YPL241C, strain CIN2, stronger effect = lower value 1.01 and 1 | S. cerevisiae deletion strains, locus YPL256C, strain CLN2, stronger effect = lower value 0.981 | S. cerevisiae deletion strains, locus YPR119W, strain clb2, stronger effect = lower value 1.02 | S. cerevisiae deletion strains, locus YPR141C, strain kar3, stronger effect = lower value 1.01 | S. cerevisiae deletion strains, locus YPR163C, strain tif3, stronger effect = lower value 1.02 | S. cerevisiae deletion strains, locus YPR167C, strain met16, stronger effect = lower value 1.02 | S. cerevisiae deletion strains, strain wtn01, stronger effect = lower value 1.02 | S. cerevisiae strains, strain wild type, stronger effect = lower value 1
